# Laboratory results: PubChem BioAssay (NCI)
# The panel holds about 83,000 compounds, 20% with a hit somewhere; the sample as a whole holds those more often.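 For each line, cells grew in 96-well plates with the test compound present at a single concentration for 48 hours.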 A number with no mark means an inactive call. Calls of active or inactive are those of the source. The calls were made as follows: active = growth percent below 10; inactive = the rest.
# How the values were obtained:
# Assay in all cases: NCI-60 one-dose screen, 48 h (100 = growth as untreated, 0 = no growth, -100 = all killed)
# Conditions in all cases: 10 µM unless noted
# NCI-H23 lung = system: NCI-H23 lung
# NCI-H226 lung = system: NCI-H226 lung
# NCI-H322M lung = system: NCI-H322M lung
# HOP-62 NSCLC = system: HOP-62 NSCLC
# NCI-H460 lung = system: NCI-H460 lung
# HOP-92 NSCLC = system: HOP-92 NSCLC
# NCI-H522 lung = system: NCI-H522 lung
# A549/ATCC NSCLC = system: A549/ATCC NSCLC
# 786-0 renal = system: 786-0 renal
# COLO 205 colon = system: COLO 205 colon
SMILES,growth (NCI-H23 lung),growth (NCI-H226 lung),growth (NCI-H322M lung),growth (HOP-62 NSCLC),growth (NCI-H460 lung),growth (HOP-92 NSCLC) [%],growth (NCI-H522 lung),growth (A549/ATCC NSCLC),growth (786-0 renal),growth (COLO 205 colon)
CC1CC(C)S(=O)(=O)C1 (centres undefined),106%,105%,113%,115%,116%,120,97.8%,92.6%,107%,108%
S=C=Nc1ccc2ccccc2c1,96.9%,101%,109%,98.3%,105%,79,97.3%,100%,,111%
Oc1cccnc1CN1CCCC1,100%,97.9%,102%,111%,107%,79.7,97.1%,98.2%,,103%
CC(C)N1CC(=O)N2CSCC2C1=O (centres undefined),111%,104%,115%,111%,108%,126,102%,103%,107%,114%
CCOc1ccncc1[N+](=O)[O-],106%,102%,110%,99.1%,108%,102,106%,97.5%,106%,110%
CN(C)c1ncnc2c1cnn2C,103%,98.9%,102%,95.8%,103%,89.2,106%,93.9%,99%,107%
O=S(=O)(O)c1cccc2cccnc12,100%,107%,122%,101%,112%,102,97.4%,106%,105%,127%
CCN1CCCC(N2c3ccccc3Sc3ccccc32)C1 (centres undefined),103%,113%,86%,104%,104%,74,94.9%,103%,87.7%,96.6%
CCCCN(C=S)CCCC,103%,87.4%,105%,81.3%,101%,93.8,91.6%,86.4%,101%,99.1%
CCCCCCCCCCCCCCCCCCSC(=N)N,63.5%,84.1%,88%,81.6%,52.7%,11.1,90.1%,80.6%,61.9%,3.95% (active)
Cc1ccc(Cc2ccc(C)cc2)cc1,106%,100%,98.3%,98.1%,111%,97.5,95.3%,102%,96.1%,107%
CCOC(C=O)OCC,99%,104%,104%,99.5%,113%,95.8,93.1%,97.4%,99.7%,105%
CCCC1OC(c2ccco2)OCC1CC (centres undefined),96.8%,111%,102%,105%,113%,,80.5%,87.5%,105%,106%
CC(=O)NC(CCc1ccc(Cl)c(Cl)c1)c1cccc(O)c(=O)c1 (centres undefined),21.8%,-13.8% (active),5% (active),10.3%,3.68% (active),,15.7%,8.58% (active),10.2%,16.7%
C=C(C)[C@@H]1CC[C@]2(CO)CC[C@]3(C)[C@H](CC[C@@H]4[C@@]5(C)CC[C@H](O)C(C)(C)[C@@H]5CC[C@]43C)[C@@H]12,25.9%,37.5%,68.9%,43.2%,31.4%,,40.2%,-3.89% (active),-7.62% (active),52.5%
CCN(Cc1ccc(Cl)c(Cl)c1)c1ccc2nc(N)nc(N)c2c1C,-76.6% (active),-62.2% (active),-94.3% (active),-74.2% (active),-95.8% (active),,-64.7% (active),-55.9% (active),-89.5% (active),-96.1% (active)

SMILES,growth (NCI-H23 lung),growth (NCI-H226 lung),growth (NCI-H322M lung),growth (HOP-62 NSCLC),growth (NCI-H460 lung),growth (HOP-92 NSCLC) [%],growth (NCI-H522 lung),growth (A549/ATCC NSCLC),growth (786-0 renal),growth (COLO 205 colon)
Cc1cc(Nc2ccc3c(c2)OCO3)c2cc3c(cc2n1)OCO3,46%,88%,57.5%,17.9%,6.21% (active),,-21.1% (active),46.3%,18.9%,-21.3% (active)
O=C(c1ccccc1)c1ccc(-c2ccc(O)cc2)cc1,66.1%,89.3%,37.8%,43%,43.8%,,25.8%,38.6%,72.8%,142%
CCCCCCCCCCCCSC1=C(Cl)C(=O)C(OC)=C(OC)C1=O,43.7%,74.6%,75.8%,75.2%,18.2%,,-63.3% (active),29.4%,65.6%,55.4%
CN=S(=O)(OCCCCCOS(=O)(=NC)c1ccc(C)cc1)c1ccc(C)cc1 (centres undefined),89.1%,86%,101%,101%,55.7%,,116%,119%,99.3%,113%
Cc1ccc(C)c(CCO)c1,117%,91.8%,108%,92.4%,105%,,97.8%,92.6%,97.2%,105%
O=Cc1c(O)c2ccccc2[nH]c1=O,97.8%,88.6%,112%,102%,103%,,94.8%,90.1%,104%,108%
Cc1cc(C(=O)NN)c(C#N)c(=O)[nH]1,100%,99.1%,110%,97%,97.2%,,89.8%,101%,107%,94.1%
CCC1CCC(C)NC1 (centres undefined),91.3%,93.4%,108%,101%,99.7%,,99.2%,105%,102%,103%
C=CCOc1ccc(Cl)cc1Cl,111%,104%,113%,113%,110%,,108%,109%,104%,109%
O=C(NCCc1ccccc1)/C(=C\c1ccc(Cl)cc1Cl)NC(=O)c1ccccc1,91.2%,101%,101%,98.7%,97.1%,,90%,101%,107%,92.9%
Cc1ccccc1NC(=O)Oc1ccc(Cl)cc1C(=O)c1ccccc1,95.1%,92.5%,99.1%,88.1%,104%,,88.4%,91%,102%,109%
NC(CCl)=NCC12CC3CC(CC(C3)C1)C2,-7.12% (active),-0.0494% (active),20.1%,-66.1% (active),-57.6% (active),,-58.7% (active),-47.1% (active),-80.2% (active),-96% (active)
CCCc1cccc(CCC)c1NC(=O)Nc1cc(Cl)cc(Cl)c1,101%,98.1%,96.8%,104%,118%,,85.7%,93.8%,93.9%,120%
CC(=O)NC(O)C(Cl)Cl (centres undefined),91.8%,102%,98.4%,95.6%,106%,,94%,102%,112%,98.9%
BrCc1cccc(C[P+](c2ccccc2)(c2ccccc2)c2ccccc2)c1,87%,73.7%,89%,33.8%,48.5%,,24.6%,69.4%,98.8%,-35.3% (active)
